Experimental data taken from PubChem BioAssay AID605 (National Center for Advancing Translational Sciences (NCATS), 2007).
Among all 71,000 compounds or so, about 35 (0.05%) were called active. Calls come from the whole dose curve; as a rule, active = well fitted curve in the direction sought with a large enough effect; inconclusive = small, poorly fitted or top-dose-only effect, or effect the other way; inactive = flat fitted curve, though single readings scatter. A selection follows.

Each compound was assayed against tRNA threonylcarbamoyladenosine biosynthesis protein TsaE (Escherichia coli (strain K12)) (UniProt P0AF67) (assay: qHTS Assay for Inhibitors of YjeE). Conditions: purified YjeE enzyme, qHTS inhibition assay.
Experimental: NIH Molecular Libraries Screening Centers Network [MLSCN]
NIH Chemical Genomics Center [NCGC]
Assay Provider: Eric Brown, McMaster University
YjeE is an essential E.coli protein of unknown function that binds adenosine diphosphate (ADP). A complex of YjeE and BODIPY Texas Red-labeled ADP probe (Invitrogen, catalog number A22359) is incubated with library members. Inhibitors of YjeE-ADP binding are detected by a decrease in the fluorescence polarization (FP) of the fluorophore. Purified YjeE was supplied by Chand Mangat and Eric Brown, McMaster University.
NCGC Assay Protocol Summary:
2 uM probe/10 uM YjeE in columns 1, 2, 5-48. Titration of ADP control (from 40 mM, then 1:2) pin-transferred to top half of column 2. Column 1 and bottom half of column 2 are neutral.
Two and a half uL of reagents were dispensed to 1536-well Greiner black plates. Compounds and controls (20 nL) were transferred via Kalypsys PinTool. The plates were incubated for 15 min at room temperature, and then read on ViewLux (Perkin-Elmer) High-throughput CCD imager using BODIPY polarization filter set and 30 seconds exposure time. During dispense, reagent bottle was kept submerged into 4 deg C water bath and all liquid lines were covered with aluminum foil to minimize probe and protein degradation.
Keywords: NIH Roadmap, MLSCN, MLI, MLSMR, qHTS, NCGC, YjeE

outcome, inactive:
CCCCC(CC)CN (stereo not given)
Cc1ccccc1Nc1nc(N)nc(CN2CCN(c3ccccn3)CC2)n1
COc1c(F)c(F)c(-c2csc(N)n2)c(F)c1F
COC(=O)[C@H]1C[C@@H]1[C@H](NC(=O)Oc1ccc(F)cc1)c1ccccc1
COC(=O)C(C)C1Sc2ccccc2NC1=O (stereo not given)
CC(C)(CNCC(O)c1ccccc1)N1CCOCC1 (stereo not given)
Cc1cnc(CNc2ncncc2-c2ccccc2Cl)cn1
COc1ccc(C2C3=C(OC(C)=O)c4ccccc4C3=Nc3c2c(=O)n(C)c(=O)n3C)cc1 (stereo not given)
Cn1c(-c2ccc(C(=O)c3ccccc3)s2)nc2ccccc21
COc1ccccc1-c1nc(C(F)(F)F)c(OC)o1
Nc1nc(N)c2[nH]c(CNc3ccc(C(=O)O)cc3)nc2n1
CCCc1nc2ccccc2c(=O)n1/N=C/c1ccc(O)c(O)c1
CC(C)[C@@H](CC(=O)N[C@@H]1CCNC[C@H]1C(=O)N[C@H](CC(=O)N[C@@H](CCC(=O)O)CC(=O)O)Cc1ccccc1)NC(=O)C[C@H](CO)NC(=O)[C@@H]1CNCC[C@H]1N
COc1ccc2nc(NC3=NCN(CC4CCCO4)CN3)nc(C)c2c1 (stereo not given)
Cc1cc(OCC(=O)O)c(Cl)cc1Cl
Cc1cc(NC(=O)COC(=O)c2ccc(F)c(S(=O)(=O)N3CCOCC3)c2)no1
COc1ccc(C(=O)CSc2nccc(=O)[nH]2)cc1
CCOC(=O)c1ccc(NC(=O)CS(=O)(=O)c2cn(CC)c3ccccc23)cc1
Cc1cc(=O)[nH]c(SCC(N)=O)c1C#N
CSCCC(NC(=O)c1ccc(=O)n(C)n1)c1nc2ccccc2[nH]1 (stereo not given)
O=C(NCc1ccc(Cl)cc1)c1cc2c(nc3sccn32)s1
CC(C)(C)NCC[C@@H](O)c1cc(C(F)(F)F)nc2c(C(F)(F)F)cccc12
COc1nc(Oc2ccc(=O)n(C)n2)nc(N(C)C)n1
CCCCNC(=O)CSc1nccn1Cc1ccccc1
C1CCC2OC2C1 (stereo not given)
O=c1c(-c2cc(F)cc(F)c2)nc2cnc(Oc3ccccc3)nc2n1C[C@H]1CCCO1
CCOC(=O)c1ccc(NC(=O)CSc2nnc(COc3ccccc3OC)n2C)cc1
C[C@]1(C(=O)NCCc2c[nH]c3ccccc23)C=C[C@@H](Cc2ccccc2)N1C(=O)c1ccccc1
N#Cc1ccc(C(c2nnnn2CCc2ccccc2)N2CCCCCC2)cc1 (stereo not given)
COc1ccc(N2C(=O)C3CCCN3C2c2cccs2)cc1 (stereo not given)
COc1ccc(C)cc1S(=O)(=O)NC1CCCCC1
O=C1c2oc3ccccc3c(=O)c2C(c2cccc(O)c2)N1c1ccccn1 (stereo not given)
CC(=O)CC(C)C
COC(=O)N1CCC2(CCCN(Cc3ccccc3OC)C2)CC1
COc1ccc(OC)c(Nc2nc(-c3ccc(O)c(O)c3)cs2)c1
FC(F)(F)c1ccccc1-c1cc(NCc2ccccc2)ncn1
CN1[C@@H]2CC[C@H]1CC(NC(=O)c1nn(C)c3ccccc13)C2 (stereo not given in full)
C[C@]12CC[C@@H]3C(=CCc4cc(O)ccc43)[C@@H]1CCC2=O
Cc1cc(=O)n(C)c(=O)n1CCCNc1ccccc1
CC(C)c1ccc2c([Si](C)(C)C)c3c(nc2c1)-c1cccc(=O)n1C3
COc1ccc(N2C(=O)CCC(C(=O)N(C)C3CCCCC3)C2c2ccc(OC)c(OC)c2)cc1 (stereo not given)
C[N+](C)(CCCCCC[N+](C)(C)CCCN1C(=O)c2cccc3cccc(c23)C1=O)CCCN1C(=O)c2cccc3cccc(c23)C1=O
COc1ccc(Cl)cc1S(=O)(=O)N1CCN(CC(=O)C(C)(C)C)CC1
CN1CCN(S(=O)(=O)c2ccc3[nH]cc(C(=O)O)c(=O)c3c2)CC1
Cc1ccc(C)c(N2CCN(C(=O)CCc3nc4ccccc4[nH]3)CC2)c1
O=Cc1c(Cl)cccc1Cl
COc1cccc(N(CC(=O)Nc2cccc(N(C)S(C)(=O)=O)c2)S(C)(=O)=O)c1
COc1ccccc1NC1=NC2(CCCC2)N=C(N)N1
CCOc1ccc2[nH]c(=O)c(C(c3nnnn3CCOC)N3CCOCC3)cc2c1 (stereo not given)
COC(=O)C1(C)C=CC2(CCCCC2)N1C(C)=O (stereo not given)
CC/C=C/C/C=C/C/C=C/CCCCCCCC(=O)OCC
O=C(OC(C(=O)NC1CCCC1)c1ccc(F)cc1)c1ccno1 (stereo not given)
O=c1cnc2cnc(Nc3ccccc3)nc2n1Cc1ccc(F)cc1
COCCn1c(SCC(=O)Nc2cc(Cl)ccc2OC)nc2c(c1=O)SC(C)C2 (stereo not given)
C=C(C)c1cccc(C(C)(C)NC(=O)N2CCN(c3ncccn3)CC2)c1
O=C(Cl)c1ccccc1[N+](=O)[O-]
CCOC(=O)CN(C(=O)CN1CCOCC1)c1ccc(Br)cc1
CC(C)NC(=O)N1CC[C@@]2(CCCN(C(=O)c3ccco3)C2)C1
S=c1[nH]nc(SCc2ccccc2Cl)c2[nH]cnc12
CSc1cccc(NC(=O)CSc2ccccc2)c1
Cc1ccc2oc(=O)c3cnn(CC(=O)N4CCN(c5ccccn5)CC4)c3c2c1
O=C(CNS(=O)(=O)c1cccc(C(F)(F)F)c1)Nc1ccccc1F
COC(=O)[C@@]1(Cc2ccccc2)[C@H]2c3cc(C(=O)N4CCCC4)n(Cc4ccc(C)o4)c3C[C@H]2CN1C(=O)c1ccccc1
COc1ncc2nc(-c3ccc(Cl)cc3)c(=O)n(C)c2n1
CC(c1ccco1)N(C(=O)c1ccc(S(=O)(=O)N2CCCCC2)cc1)c1ccccn1 (stereo not given)
CC(C)NS(=O)(=O)c1ccc(OCC(=O)Nc2ccc3c(c2)OCCO3)cc1
Cc1ccc(-n2c(SCC(=O)Nc3ccc4c(c3)OCO4)nnc2-c2ccoc2C)cc1
CCOC(=O)NC(C(F)(F)F)(C(F)(F)F)P(=O)(c1ccccc1)c1ccccc1
CCCC(=O)N1c2ccc(-c3csc(N)n3)cc2CC1C (stereo not given)
Cc1ccc(O)c(NC(=O)COc2cc(C)ccc2C)c1
COc1ccc(-c2nc3cnc(N(C)C)nc3n(Cc3cccs3)c2=O)cc1
O=C(Cl)c1ccc([N+](=O)[O-])cc1
Cc1cc(C)cc(N)c1
CCOC(=O)N1CCN(C(=O)C2CC(c3ccc(F)cc3)=NO2)CC1 (stereo not given)
Cc1ccc2c(c1)N(CC(=O)N1CCCc3ccccc31)C(=O)C(C)O2 (stereo not given)
CCOc1cccc(/C(O)=C2/C(=O)C(=O)N(CCOC)C2c2ccncc2)c1 (stereo not given)
CC1CC(C)CN(CC(=O)Nc2ccc(S(N)(=O)=O)cc2)C1 (stereo not given)
CN(c1ccc(C(=O)N2CCc3ccccc3C2)cc1)S(C)(=O)=O
COc1ccccc1N1CCN(C(=O)c2cc3c(-c4ccc(Cl)cc4)nn(C)c3s2)CC1
Cn1c(CC(=O)Nc2ccccc2)nnc1SCC(=O)c1ccccc1
Cc1nnc(NC2=NCCCCC2)o1
Cn1cc(-c2nc3cnc(N4CCNCC4)nc3n(CCc3ccccc3)c2=O)c2ccccc21
COc1cccc(Nc2ncc3ncc(=O)n(C4CC4)c3n2)c1
CNC(=O)C1(C)C=CC2(CCCCC2)N1C(C)=O (stereo not given)
COc1ccccc1CNc1ncnc2ccc(-c3ccc4c(c3)OCO4)cc12
COC(=O)[C@@]1(Cc2ccc(OC)cc2)[C@H]2c3cc(C(=O)N4CCCC4)n(Cc4ccc(OC(F)(F)F)cc4)c3C[C@H]2CN1C(=O)c1ccccc1
O=C(O)c1cccc(S(=O)(=O)NCCO)c1
COc1ccc(N)c(C)c1
O=C(Cn1ccc(=O)[nH]c1=O)Nc1ccc(C(=O)O)c(O)c1
COc1ccc(CC(=O)Nc2c3c(nn2-c2cccc(Cl)c2)CS(=O)C3)cc1 (stereo not given)
COCCCN1C(=O)C(=O)/C(=C(/O)c2ccc3c(c2)CC(C)O3)C1c1cccnc1 (stereo not given)
Cn1cc(-c2nc3cncnc3n(-c3ccccc3)c2=O)c2ccccc21
Cc1cc(Cl)c(S(=O)(=O)NCCC(=O)O)cc1OCC(N)=O
Cc1ccnc(SCCn2c(Br)nc3c2c(=O)[nH]c(=O)n3C)n1
CC(=NCc1ccc2c(c1)OCO2)C1=C(O)c2ccccc2C1=O
Cc1ccc2c(c1)sc1ncc(NC(=O)c3ccccc3)c(=O)n12
CCCCOc1ccc(Cl)cc1CSc1nncn1N
CCN(Cc1cc2cc(C)ccc2[nH]c1=O)S(=O)(=O)c1ccccc1
CSCC[C@H](NC(=O)NCCc1ccc(F)cc1)C(=O)O
O=C(Cn1cc2c(n1)CCCCC2)NCCN1CCOCC1
CC(=O)Nc1ccc(NC(=O)CN2CCCC(C)C2)c(Cl)c1 (stereo not given)
COCCn1c(=O)c(-c2cccc(F)c2)nc2cncnc21
Oc1cc2c(cc1O)CN(C(=S)NCCc1ccc(Cl)cc1)CCC2
CN=C(NC#N)NCCSCc1nc[nH]c1C
COC(=O)c1nc(NC(=O)c2ccc(Cl)cc2)n[nH]1
NC(=O)CCCC1=NS(=O)(=O)c2ccccc2N1
COC(=O)c1c(NC(=O)CSc2nncs2)sc2c1CCCCC2
CC(=O)N(CC1CCCO1)C1(C(=O)NC2CCCC2)CCCCC1 (stereo not given)
COc1ccc2[nH]cc(CCNc3nc(-c4cccc(NS(C)(=O)=O)c4)nc4ccccc34)c2c1
CCCCCN(C(=O)NC(=O)Nc1ccccc1OC)S(C)(=O)=O
